Data as given in ChEMBL document CHEMBL3988442, “University of Dundee, Small-Polar-MMV Screening Library” (2021).

Molecular target: AMP-activated protein kinase, AMPK (Homo sapiens) (UniProt P54646+O43741+P54619+Q9UGJ0+Q9Y478+Q13131+Q9UGI9)
Experiment: AMP-dependent Kinase enzyme assay. An in vitro enzyme assay that detects ADP turnover that is directly proportional to AMPK activity. This uses naive AMPK that is activated during the assay with MK-8722
Type: functional
Design: scale not given: direction of the effect not stated beside the values
Conditions: 30 µM

SMILES | Percent Effect
CN1CCCC(CNC(=O)CN(C)S(=O)(=O)c2cccnc2)C1 (stereo not given) | -10.7%
CC(OCC1CC1)C(=O)Nc1ccn(Cc2ccccc2)n1 (stereo not given) | 2.88%
COCC(NC(=O)c1cc(NC(C)=O)ccc1Cl)c1ccnn1C (stereo not given) | -8.6%
Cc1cn[nH]c1C1COCCN1Cc1ccsc1 (stereo not given) | 14.3%
CC(O)CN1CCN(C(=O)CCOc2ccccc2F)CC1 (stereo not given) | -1.3%
CC(NCc1nnc2n1CCCC2)c1nc(Cc2ccccc2)no1 (stereo not given) | -1.56%
CCSc1cc(C(=O)N(C(C)C)C2CC2)ccn1 | 0.102%
CN(CC(O)C(F)(F)F)C(=O)Nc1cccc(C(F)F)c1 (stereo not given) | -0.316%
CCOC(=O)N(C)C1CCN(Cc2cnc3ccccn23)CC1 | 0.795%
FC(F)(F)c1ccnc(N2CCC(c3nccn3CC3CC3)CC2)n1 | 19.6%
O=C1NC(C(=O)NCc2cccnc2Oc2ccc(F)cc2F)CO1 (stereo not given) | 5.7%
CN(CC1(CO)CCC1)c1nc2c(c(=O)[nH]1)Cc1ccccc1OC2 | 1.42%
Cc1occc1CNc1ncccc1S(N)(=O)=O | 6.37%
O=C(CN1CC(c2nc(-c3ccco3)no2)C1)NCCc1ccccc1 | -5%
Cc1c(C(=O)NCCC(=O)N2CCCC2)cccc1-c1ccccn1 | 13.9%
COc1cc(Cl)cc(CN2CCCC(N3CCOCC3)C2)c1OC (stereo not given) | 4.12%
COc1ccc(S(=O)(=O)Nc2cccnc2-n2cncn2)c(C)c1 | -5.19%
COc1cnc(N2CC(N3CCOCC3)C2)nc1-c1ccnn1C | -7.62%
CCN1CCN(c2ccccc2NC(=O)NCc2ccon2)CC1 | 2.14%
CNS(=O)(=O)c1c(C)sc2ccccc12 | 7.5%

SMILES | Percent Effect
CC(=O)N1CCC(c2ncc(C(=O)Nc3ccccc3)c(C)n2)CC1 | 25%
Cc1nsc(C(=O)NCCCc2ccccc2)n1 | 1.51%
FC(F)(F)c1ccnc(N2CCCN(Cc3ccccn3)CC2)n1 | -1.31%
Cc1cccc(S(=O)(=O)NC2CCN(CC(F)(F)F)C2)c1 (stereo not given) | -6.29%
Cc1ccc(-c2cc(C(=O)N(C)Cc3noc4c3CCCC4)[nH]n2)s1 | -10.3%
CCc1c(C(=O)Nc2ccc(F)c(C(=O)NC)c2)cnn1CC(C)C | 11.4%
O=C(c1cccc2ccnn12)N1CCC[C@H]1CN1CCCC1 | -0.374%
CC(C)c1cc(C(=O)NCCc2nc(-c3ccncc3)n[nH]2)[nH]n1 | 39.1%
CCCS(=O)(=O)N1CCC(c2ccc(OC)cc2)CC1 | 2.67%
CC1(C)CC(C(=O)N2CCC3(CCC(=O)N(C4CC4)C3)CC2)CCO1 (stereo not given) | -0.458%
Cc1ccccc1S(=O)(=O)N(C)[C@@H]1CC[C@@H](n2ccnc2C)[C@@H]1O | -13.8%
CC(C)N(CC(N)=O)C(=O)CCC(=O)c1ccc(F)cc1F | -2.63%
O=S(=O)(NC1CCCOC1)c1ccc(C(F)(F)F)nc1 (stereo not given) | 7.35%
Cc1c(CN2Cc3nccn3CC2c2ccccc2)cnn1C (stereo not given) | 7.11%
CC(C)[C@@H]1CN(c2ccc(C(F)(F)F)cn2)C[C@H]1NS(C)(=O)=O | 3.23%
O=C(c1cc(C2CC2)nc2onc(-c3ccccc3)c12)N1CC[C@H](O)C1 | 4.74%
COCc1cccc(NC(=O)NCCCN(C)S(C)(=O)=O)c1 | -1.69%
COCc1ccccc1NC(=O)CCNC(=O)c1ccoc1 | -3.07%
O=C(C1CCCO1)N1CCC(n2cc(-c3ccc(F)cc3)nn2)CC1 (stereo not given) | 3.48%
O=S(=O)(NC1CCOC1)c1ccc(C(F)(F)F)nc1 (stereo not given) | 6.19%
